Tested on: Vero E6 infected with SARS-CoV-2
Assay: morphology score (similarity to uninfected cells); higher = more like uninfected cells
Details: 24 h

SMILES	morphology score
C=CC(=O)N1CCN(C(=O)CNc2cc(I)c(Cl)cc2O)CC1 [K-Ras(G12C)-inhibitor-12] (10 µM)	-0.138
COc1ccc(S(=O)(=O)N2CCCN(S(=O)(=O)c3ccc(OC)c(OC)c3)CC2)cc1OC (10 µM)	0.209
Cc1cc(C(N)=O)ccc1-n1c(CCC(=O)O)ccc1-c1ccc(-n2ccnc2)cc1 (10 µM)	0.066
CCCCN1CCC(CCC(=O)c2cc(Cl)c(N)cc2OC)CC1 (10 µM)	0.237
C[C@H](CCC(=O)O)[C@H]1CC[C@H]2[C@@H]3C[C@H](O)[C@@H]4C[C@H](O)CC[C@]4(C)[C@H]3CC[C@]12C [Hyodeoxycholic acid (HDCA)] (10 µM)	0.109
CCCOc1ccc(C(=O)OCCN(CC)CC)cc1N [proxymetacaine] (10 µM)	-0.0115

Tested on: Vero E6 infected with SARS-CoV-2
Assay: SARS-CoV-2 infection rate relative to infected DMSO; higher = more infection, active = 60 or less
Details: 24 h

SMILES	SARS-CoV-2 infection rate
CNC(=O)c1nn(C)c2c1C(C)(C)Cc1cnc(Nc3ccc(N4CCN(C)CC4)cc3)nc1-2 (10 µM)	112% (inactive)
CC1Oc2cc(cnc2N)-c2c(nn(C)c2C#N)CN(C)C(=O)c2ccc(F)cc21 (stereo unspecified) (0.833333 µM)	81.5% (inactive)
CC1=C(C)C(=O)C(C(CCCCCC(=O)O)c2ccccc2)=C(C)C1=O (stereo unspecified) [seratrodast] (10 µM)	100% (inactive)
O=C(O)CC[C@H]1CC[C@@](c2cc(F)ccc2F)(S(=O)(=O)c2ccc(Cl)cc2)CC1 (10 µM)	110% (inactive)
COc1cc2c(cc1OC)CC(=O)N(CCCN(C)C[C@H]1Cc3cc(OC)c(OC)cc31)CC2 [ivabradine] (10 µM)	112% (inactive)
CC(C)(C)c1ccc(CN(Cc2cccc(OCC(=O)O)c2)S(=O)(=O)c2cccnc2)cc1 [evatanepag] (10 µM)	97.5% (inactive)
c1cc2c3c(c1)c1c(n3CCNC2)CCCC1 (10 µM)	104% (inactive)
c1ccc2c(CC3=NCCN3)cccc2c1 [naphazoline] (10 µM)	99% (inactive)
Cc1[nH]cnc1CN1CCc2c(c3ccccc3n2C)C1=O [alosetron] (10 µM)	98% (inactive)
COc1ccc2[nH]c([S+]([O-])Cc3ncc(C)c(OC)c3C)nc2c1 (stereo unspecified) [omeprazole] (10 µM)	104% (inactive)
CCN1CCCC1=O [1-ethyl-2-pyrrolidone] (10 µM)	104% (inactive)
CC[C@H]1CN2CC[C@H]1C[C@@H]2[C@@H](O)c1ccnc2ccc(OC)cc12 [hydroquinidine] (10 µM)	90% (inactive)
CC(C)(C)c1ccc(S(=O)(=O)NCc2ccc(C(=O)Nc3cccnc3)cc2)cc1 (0.833333 µM)	107% (inactive)
COC(=O)[C@H](CC(C)C)NC(=O)[C@@H](N)CC(C)C [leucylleucine-methyl-ester] (10 µM)	99.5% (inactive)
C[N+]12CCC(CC1)C(OC(=O)C(O)(c1ccccc1)c1ccccc1)C2 (stereo unspecified) [clidinium] (10 µM)	95% (inactive)
CS(=O)(=O)c1ccc(C2=C(c3ccccc3)C(=O)OC2)cc1 [rofecoxib] (10 µM)	96.5% (inactive)
C=C(C)[C@@H]1[C@H]2OC(=O)[C@@H]1[C@]1(O)C[C@H]3O[C@]34C(=O)O[C@H]2[C@]14C [picrotoxinin] (10 µM)	116% (inactive)
O=C(CCCCC(=O)Nc1c(I)cc(I)c(C(=O)O)c1I)Nc1c(I)cc(I)c(C(=O)O)c1I [iodipamide] (10 µM)	93% (inactive)
O=C(Nc1cc(C(F)(F)F)ccc1O)Nc1cc(C(F)(F)F)ccc1O (10 µM)	104% (inactive)
CC1=CC[C@@H](C(C)(C)O)C[C@@H]1O [sobrepin] (10 µM)	114% (inactive)

SMILES	SARS-CoV-2 infection rate
CNC(=C[N+](=O)[O-])NCCSCc1ccc(CN(C)C)o1 [ranitidine] (10 µM)	111% (inactive)
CCc1cnc(N2CCC(c3nc(COc4ccc(-n5cnnn5)cc4)cs3)CC2)nc1 (10 µM)	97% (inactive)
NC(=S)N/N=C/c1coc2ccccc2c1=O.[Cl][Cu][Cl] (10 µM)	110% (inactive)
COc1ccc(C2CNC(=O)C2)cc1OC1CCCC1 (stereo unspecified) [rolipram] (10 µM)	100% (inactive)
O=C(O)[C@@H]1C[C@@H](C2CCCCC2)CN1C(=O)CP(=O)(O)CCCCc1ccccc1 [fosinoprilat] (10 µM)	100% (inactive)
Cc1ccc2cc(-c3c(C)ccc(C(=O)c4c(-c5ccccc5)n(C)n(-c5ccccc5)c4=O)c3N)ccc2n1 (10 µM)	76% (inactive)
Cc1ccc(O)c([C@H](CCN(C(C)C)C(C)C)c2ccccc2)c1 [tolterodine] (10 µM)	77.5% (inactive)
NC(=O)CN1CC[C@@H](NC(=O)[C@@H]2CCCN2)C1=O (10 µM)	110% (inactive)
CC=CC1=C(C(=O)O)N2C(=O)[C@@H](NC(=O)[C@H](N)c3ccc(O)cc3)[C@H]2SC1 (mixture of isomers) [cefprozil] (10 µM)	99% (inactive)
NC12CC3CC(CC(C3)C1)C2 [amantadine] (10 µM)	110% (inactive)
O=[N+]([O-])/N=C1\NCCN1Cc1ccc(Cl)nc1 [imidacloprid] (10 µM)	98.5% (inactive)
COC(=O)C1=C(C)NC(C)=C(C(=O)NCCCN2CCC(c3ccccc3)(c3ccccc3)CC2)C1c1ccc([N+](=O)[O-])cc1 (stereo unspecified) (0.833333 µM)	98.5% (inactive)
N#C/C(=C\c1cccn1S(=O)(=O)c1cccc([N+](=O)[O-])c1)S(=O)(=O)c1ccc(F)cc1 (10 µM)	109% (inactive)
COc1ccc(-n2[nH]c3c4c(ncc3c2=O)CCCCC4)cc1 (10 µM)	96% (inactive)
C=CC(=O)N1CCN(C(=O)CNc2cc(I)c(Cl)cc2O)CC1 [K-Ras(G12C)-inhibitor-12] (10 µM)	111% (inactive)
COc1ccc(S(=O)(=O)N2CCCN(S(=O)(=O)c3ccc(OC)c(OC)c3)CC2)cc1OC (10 µM)	106% (inactive)
Cc1cc(C(N)=O)ccc1-n1c(CCC(=O)O)ccc1-c1ccc(-n2ccnc2)cc1 (10 µM)	89% (inactive)
CCCCN1CCC(CCC(=O)c2cc(Cl)c(N)cc2OC)CC1 (10 µM)	95% (inactive)
C[C@H](CCC(=O)O)[C@H]1CC[C@H]2[C@@H]3C[C@H](O)[C@@H]4C[C@H](O)CC[C@]4(C)[C@H]3CC[C@]12C [Hyodeoxycholic acid (HDCA)] (10 µM)	102% (inactive)
CCCOc1ccc(C(=O)OCCN(CC)CC)cc1N [proxymetacaine] (10 µM)	108% (inactive)
